Screens: PubChem BioAssay, several laboratories
PP5 inh – inhibitors of human protein phosphatase 5 (PP5); P53041; purified PP5c, OMFP substrate fluorescence; inhibition, % at 6.7 µM; hit rate 0.18% among 320,000; AID 1987;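 active = inhibition above the campaign's mean inhibition across all tested compounds plus 3 SD, cut at about 9.5% in these data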;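 note: 0% = DMSO only and 100% = 100 µM cantharidin control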
Mdm2-MdmX inh – disrupts the human Mdm2-MdmX interaction; inhibition, % at 8 µM; SaOS-2 split-luciferase Mdm2/MdmX complementation, luminescence; AID 485346; O15151+Q00987; hit rate 3% among 330,000;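 active = inhibition of at least 50% at 8 µM in the primary screen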
Target sequence (O15151 whole entry, looked up): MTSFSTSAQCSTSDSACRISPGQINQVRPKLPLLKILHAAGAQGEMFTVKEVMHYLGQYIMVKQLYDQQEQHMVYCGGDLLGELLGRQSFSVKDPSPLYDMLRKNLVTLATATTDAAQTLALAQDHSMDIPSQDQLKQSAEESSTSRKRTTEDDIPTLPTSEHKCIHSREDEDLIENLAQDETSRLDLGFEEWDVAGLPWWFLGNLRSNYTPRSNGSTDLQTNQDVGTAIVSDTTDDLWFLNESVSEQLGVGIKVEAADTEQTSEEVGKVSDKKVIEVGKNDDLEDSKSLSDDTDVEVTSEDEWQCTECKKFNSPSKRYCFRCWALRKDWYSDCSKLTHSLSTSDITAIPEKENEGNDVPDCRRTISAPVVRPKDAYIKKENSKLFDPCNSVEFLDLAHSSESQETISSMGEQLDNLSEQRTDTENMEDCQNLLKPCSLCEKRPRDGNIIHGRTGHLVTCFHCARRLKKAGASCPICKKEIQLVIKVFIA
Target sequence (Q00987 whole entry, looked up): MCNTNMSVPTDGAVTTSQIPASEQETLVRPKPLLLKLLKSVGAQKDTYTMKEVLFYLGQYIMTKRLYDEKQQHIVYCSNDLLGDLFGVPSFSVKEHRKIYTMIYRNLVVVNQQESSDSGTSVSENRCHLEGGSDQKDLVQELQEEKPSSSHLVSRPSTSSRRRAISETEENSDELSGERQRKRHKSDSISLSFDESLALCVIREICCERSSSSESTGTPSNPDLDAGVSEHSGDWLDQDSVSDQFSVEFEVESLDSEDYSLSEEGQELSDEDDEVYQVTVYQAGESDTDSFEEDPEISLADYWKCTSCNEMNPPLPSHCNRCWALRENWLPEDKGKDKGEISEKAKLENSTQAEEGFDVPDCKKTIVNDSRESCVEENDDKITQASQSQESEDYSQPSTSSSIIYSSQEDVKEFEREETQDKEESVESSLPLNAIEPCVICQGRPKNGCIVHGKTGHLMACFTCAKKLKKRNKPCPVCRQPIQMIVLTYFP
PP1 inh – PP1-alpha (human) inhibition in PP5 counter-screen; purified PP1alpha, OMFP fluorescence; hit rate 0.9% among 320,000; inhibition, % at 6.7 µM; P62136;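 active = inhibition above the mean inhibition of all tested compounds plus 3 SD, computed separately for each screening campaign, cut at about 15% in these data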
Beta cell apopt – beta cell apoptosis inhibition; INS-1E cytokine-induced death, ATP luminescence, 48 h; percent of positive-control rescue, neutral wells zero; protection from apoptosis, % (no concentration beside the values); hit rate 0.8% among 300,000; AID 435005;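 active = Every replicate reaches about 75%, or at least half do and their mean reaches it too, limit read from the data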;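 note: 0% = cytokine-treated negative control wells and 100% = positive control rescue; higher means more ATP so stronger rescue from cytokine killing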
CSC inhib – blocks cancer stem cells | cancer stem cell-like cells viability, luminescence | inhibition, % at 7.5 µM | hit rate 1.1% among 300,000 | AID 2717; in the data active = inhibition above about 75%; tested in HMLE shEcad cells
Calb FLC – C. albicans growth modulation with fluconazole | C. albicans CaCi-2 (fluconazole-resistant clinical isolate) + fluconazole, Alamar Blue growth, 48 h | growth inhibition, % (test concentration not listed) | hit rate 0.57% among 300,000 | AID 1979;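 active = growth inhibition above about 58% in most replicates, limit read from the data, passing the limit was not always enough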;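 note: all wells also contain fluconazole at 8 µg/ml as a sub-toxic cotreatment; 0% = median of DMSO wells and 100% = median of geldanamycin control wells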
Mdm2-MdmX conf – human Mdm2/MdmX binding inhibition, confirmed | inhibition, % at 8 µM | shares compounds with Mdm2-MdmX inh | luminescent assay | hit rate 55% among 10,000; in the data active = inhibition above about 40%
Full FLuc ctr – counter-screen for Mdm2/MdmX inhibitors: full-length luciferase; shares compounds with Mdm2-MdmX inh; SaOS-2 full-length luciferase counterscreen, luminescence; inhibition, % at 8 µM; hit rate 77% among 6,200; AID 504607;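 active = mean inhibition at 8 µM reaching about 37%, which flags the compound as non-specific, limit read from the data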;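 note: p53-null SaOS-2 cells with luciferase driven by a doxycycline-inducible promoter; compound on cells about two nights before reading with doxycycline added after day one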
Active calls of the source: *. A selection: hits, their analogues and other compounds. The true share with any hit is near 4.9%.

What do the screens show for `Cc1csc(CNc2ncnc3ccc(-c4ccc5c(c4)OCCO5)cc23)c1`?
PP5 inh: 0.8; Mdm2-MdmX inh: 30.0; PP1 inh: 4.6; Beta cell apopt: 4.0; CSC inhib: 22.2

Results for COc1cccc(NC(=O)Nc2nc(-c3ccc(OC)c(OC)c3)cs2)c1 ?
PP5 inh: 5.6; Mdm2-MdmX inh: 95.6*; PP1 inh: 1.0; Beta cell apopt: 16.8; CSC inhib: 103.7*; Calb FLC: 15.4; Mdm2-MdmX conf: 98.5*; Full FLuc ctr: 52.1*

What do the screens show for `O=C1CC(=O)N(Cc2ccco2)C(=S)N1`?
PP5 inh: 2.2; Mdm2-MdmX inh: -19.3; PP1 inh: -2.8; CSC inhib: -5.8; Calb FLC: -5.3

Results for COc1cccc(CN(C)C(=O)c2ccccc2SCC(=O)N2CCCC2)c1 ?
PP5 inh: 0.3; Mdm2-MdmX inh: 13.2; PP1 inh: 1.6; Beta cell apopt: -1.3; CSC inhib: -9.9; Calb FLC: 9.8

How did CCC[C@H](CN[C@@H](CNC)[C@H](C)CC)NCCc1cc(C(F)(F)F)cc(C(F)(F)F)c1 do in these assays?
PP5 inh: 1.7; Mdm2-MdmX inh: 97.0*; PP1 inh: 5.8; Beta cell apopt: 17.4; CSC inhib: 59.3; Calb FLC: -36.5; Mdm2-MdmX conf: 100.2*; Full FLuc ctr: 52.0*

How did COc1ccc(C(=O)c2cnc3ccccc3c2-c2ccccc2)cc1 do in these assays?
PP5 inh: 3.3; Mdm2-MdmX inh: 57.0*; PP1 inh: -0.1; Beta cell apopt: -21.3; CSC inhib: 18.3; Calb FLC: 7.3; Mdm2-MdmX conf: 23.1

Results for O=CC1=C(c2ccccc2)Oc2ccccc2O1 ?
PP5 inh: 0.1; Mdm2-MdmX inh: 56.8*; PP1 inh: -1.1; Beta cell apopt: 52.5; CSC inhib: 62.5; Calb FLC: 3.0; Mdm2-MdmX conf: 7.8

What do the screens show for `CCn1cc(C(=O)NCCN(C)C)c(=O)c2cc(F)c(N3CCN(C)CC3)cc21`?
PP5 inh: 0.7; PP1 inh: -2.6; Beta cell apopt: 1.3; CSC inhib: -5.4; Calb FLC: -4.5

Results for CCn1cc(CN2CCC(C(=O)Nc3cccc(-c4cccc(F)c4)c3)CC2)cn1 ?
PP5 inh: 2.6; Mdm2-MdmX inh: 6.6; PP1 inh: -1.1; Beta cell apopt: -4.2; CSC inhib: -0.1; Calb FLC: -1.9

How did CNC(=O)c1cc(Oc2ccc(NC(=O)Nc3ccc(Cl)c(C(F)(F)F)c3)cc2)ccn1 do in these assays?
PP5 inh: 7.9; Mdm2-MdmX inh: 97.1*; PP1 inh: 4.6; CSC inhib: 124.1*; Mdm2-MdmX conf: 88.7*; Full FLuc ctr: 52.2*

What do the screens show for `COC(=O)/C=C1\OC(c2ccccc2)=CC1=O`?
PP5 inh: 3.0; Mdm2-MdmX inh: -3.9; PP1 inh: -1.6; Beta cell apopt: -11.9; CSC inhib: -5.3; Calb FLC: 18.8

What do the screens show for `Cc1[nH]c2ccccc2c1/C=N/NC(=O)c1cc(-c2ccncc2)nc2ccccc12`?
PP5 inh: 2.6; Mdm2-MdmX inh: 59.4*; PP1 inh: -1.6; Beta cell apopt: 11.3; CSC inhib: -3.4; Calb FLC: -0.3; Mdm2-MdmX conf: 68.8*; Full FLuc ctr: 52.1*

How did CCOC(=O)c1ccc(NC(=O)Nc2ccc(Cl)cn2)cc1 do in these assays?
PP5 inh: -3.4; Mdm2-MdmX inh: -14.9; PP1 inh: -1.3; Beta cell apopt: 2.2; Calb FLC: -10.5

Results for CCN(CC)c1ccc(/C=N/NC(=O)c2cccc(S(=O)(=O)Nc3ccccc3OC)c2)c(O)c1 ?
PP5 inh: 3.1; Mdm2-MdmX inh: 77.2*; PP1 inh: 10.5; Beta cell apopt: 90.7*; CSC inhib: 108.1*; Calb FLC: -5.6; Mdm2-MdmX conf: 78.5*; Full FLuc ctr: 14.6

Results for COc1ccc(/C(C)=N/NC(=O)c2nnn(-c3nonc3N)c2-c2cccs2)cc1 ?
PP5 inh: 1.2; Mdm2-MdmX inh: 59.5*; PP1 inh: -8.2; Beta cell apopt: -0.7; CSC inhib: -4.4; Calb FLC: 1.8; Mdm2-MdmX conf: -1.7

What do the screens show for `Cc1cc(C2N=C(N)Nc3nc4ccccc4n32)c(C)n1-c1ccccc1Cl` (stereo not drawn)?
PP5 inh: 3.0; Mdm2-MdmX inh: 24.5; PP1 inh: 7.5; Beta cell apopt: -7.6; CSC inhib: 10.8; Calb FLC: 38.1

What do the screens show for `CCc1ccc(/C=N/NC(=O)c2cc(C3CC3)nc3ccc(Br)cc23)s1`?
PP5 inh: -2.1; Mdm2-MdmX inh: 63.2*; PP1 inh: 5.9; Beta cell apopt: 31.8; CSC inhib: -8.8; Calb FLC: -0.5; Mdm2-MdmX conf: 55.0*; Full FLuc ctr: 53.5*

How did O=C1C=C(c2cccs2)C[C@H](c2ccccc2)[C@H]1n1nnc([N+](=O)[O-])n1 do in these assays?
PP5 inh: -0.2; Mdm2-MdmX inh: 73.6*; PP1 inh: 6.5; Beta cell apopt: 101.0*; CSC inhib: 149.3*; Calb FLC: -9.6; Mdm2-MdmX conf: 54.1*; Full FLuc ctr: 171.5*

Results for COc1cccc(/C=C2\SC(=S)N(CCC(=O)N3CCCCC3CCO)C2=O)c1 (stereo not drawn) ?
PP5 inh: 1.1; Mdm2-MdmX inh: 76.9*; PP1 inh: 1.9; Beta cell apopt: -33.4; CSC inhib: 19.9; Calb FLC: -0.6; Mdm2-MdmX conf: 45.4*; Full FLuc ctr: 39.8*

Results for COc1ccccc1NC(=O)Nc1cc(NC(=O)Nc2ccccc2OC)c(C)nc1C ?
PP5 inh: 2.3; Mdm2-MdmX inh: 56.2*; PP1 inh: 4.2; Beta cell apopt: 50.6; CSC inhib: -0.2; Calb FLC: -9.1; Mdm2-MdmX conf: 33.1; Full FLuc ctr: 60.6*

What do the screens show for `O=C(COC(=O)c1ccc(CO)cc1)Nc1ccc2ccccc2c1`?
PP5 inh: 1.0; Mdm2-MdmX inh: 21.5; PP1 inh: 6.7; Beta cell apopt: -8.0

Results for COc1cccc(NC(=O)CCCn2nc(C)c3c(C)n(-c4ccccc4)nc3c2=O)c1 ?
PP5 inh: -2.9; Mdm2-MdmX inh: 0.6; PP1 inh: -4.7; Beta cell apopt: 0.2; CSC inhib: -10.7; Calb FLC: -4.9

Results for Cc1ccc(SCCC(=O)NCCSCc2ccccc2C)cc1 ?
PP5 inh: 3.4; Mdm2-MdmX inh: -16.6; PP1 inh: 3.1; Beta cell apopt: -4.4; CSC inhib: 0.6; Calb FLC: 1.4

Results for COc1cccc(-c2csc3ncnc(Sc4nnnn4C)c23)c1 ?
Mdm2-MdmX inh: 97.9*; Beta cell apopt: -2.5; Mdm2-MdmX conf: 79.7*; Full FLuc ctr: 20.2
